Screening results as filed in PubChem BioAssay.
Only some compounds are listed: those with a hit (about 2.3% of all), similar ones and a draw of the others.
Nrf2 block = Nrf2 qHTS screen for inhibitors | A549 ARE-Fluc reporter, luciferase luminescence, 18-24 h | Potency, µM (titrated, usually from 46 µM), for the others: at the highest dose activity change, negative = inhibition, hits mostly inhibitors | hit rate 2.1% among 360,000; note: potency is the fitted concentration of half-maximal effect; % is set by controls: 0 for no effect and ±100 for the full control effect; nearly all actives have a fitted effect of over 60% in size
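Nrf2 function is reported as luminescence of an ARE-controlled luciferase in A549 cells. Compounds were tested at several concentrations, and a CellTiter-Fluor read on the same wells flagged cytotoxicity.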
Mito fusion yeast = qHTS Assay for Small Molecule Inhibitors of Mitochondrial Division or Activators of Mitochondrial Fusion; S. cerevisiae fusion-defective mutant growth rescue, CellTiterGlo 48 h; Potency, µM (series often up to 46.1 µM), for inactives: top-dose growth rescue (activation), usual class: activators; hit rate 0.23% among 320,000; AID 485298, 2010; note: potency is the fitted concentration of half-maximal effect; % of control where 0% means no effect; nearly all actives have a fitted effect of over 45% in size
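Growth-rescue viability read-out: after 48 h at the non-permissive 37C in glycerol/ethanol YPEG, yeast mitochondrial fusion mutants are measured by CellTiterGlo luminescence; compounds (23 nl pinned per well) restoring growth score as division inhibitors or fusion activators.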
Nrf2 activator = qHTS of Nrf2 Activators; Potency, µM (top dose mostly 46.1 µM), inactives show top-dose activation, actives largely listed as activators; AID 624171, 2012; hit rate 0.31% among 410,000; AREc32 ARE-luciferase reporter (MCF7-derived line), luminescence, 24 h; note: potency is the fitted concentration of half-maximal effect; % of control where 0% means no effect; nearly all actives have a fitted effect of over 65% in size
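Luminescent ARE reporter assay in AREc32_Fluc cells: overnight plating at 37 deg C, 24 hr compound incubation, Steady-Glo added, 30 min RT before reading.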
miR-21 reporter = qHTS Assay for Modulators of miRNAs and/orActivators of miR-21; 340,000 tested, under 10 active; AID 2288, 2010; Potency, µM (series often up to 38.3 µM), without a hit: at the highest dose activity change, positive = activation, usual class: activators; HeLa miR-21 FLuc reporter, luciferase, 48 h;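 note: % of control where 0% means no effect; miR-21 action dims this reporter so a rising signal means less miR-21 action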
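HeLa cells stably expressing CMV-driven firefly luciferase with a downstream miR-21 binding sequence, endogenously expressing miR-21, were treated with titrations (up to about 40uM final) for 48 hours at 37 degree Celsius. Luciferase luminescence was read after lysis.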
Glioma ERSR ind = qHTS for Inducers of the Endoplasmic Reticulum Stress Response (ERSR) in Human Glioma: qHTS; U87-MG GRP78 promoter luciferase reporter, 16 h; Potency, µM, for the others: at the top dose activation, usual class: activators; hit rate 0.02% among 420,000; AID 602332, 2012; note: potency is the fitted concentration of half-maximal effect; series mostly up to about 76 µM; % of control where 0% means no effect; nearly all actives have a fitted effect of over 35% in size
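ERSR induction read as luciferase luminescence (Bright-Glo, 10 min at room temperature) in stably transfected human U87-MG glioma cells exposed to compounds for 16 h, using GRP78 as sensor.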
A549 tox-1 = Nrf2 qHTS screen for inhibitors: counterscreen for cytotoxicity; A549 ARE-Fluc cells, CellTiter-Fluor viability, 18-24 h; Potency, µM (top dose mostly 46 µM), without a hit: at the top dose activity change, negative = cytotoxicity, usual class: inhibitors; hit rate 0.16% among 390,000; AID 504648, 2011; note: potency is the fitted concentration of half-maximal effect; % is set by controls: 0 for no effect and ±100 for the full control effect
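A549 ARE-Fluc cells in 5% FBS OPTI-MEM, 5000 cells/well, rested 2 h then exposed to compounds in concentration-response for 18-24 h at 37 °C. Viability by CellTiter-Fluor fluorescence (Ex 405/Em 525) after 30 min; luciferase luminescence (BugLite, 15 min, RT) read afterwards.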
FLuc enzyme inh = Nrf2 qHTS screen for inhibitors: Purified Fluc Biochemical Counterscreen for Hit Validation. shares compounds with Nrf2 block. hit rate 4% among 1,400. purified firefly luciferase, luminescence inhibition. Potency, µM (titrated, usually from 57.5 µM), for inactives: at the top dose activity change, negative = inhibition, actives largely listed as inhibitors; note: potency is the fitted concentration of half-maximal effect; % is set by controls: 0 for no effect and ±100 for the full control effect; nearly all actives have a fitted effect of over 65% in size
Target sequence (P08659 whole entry, looked up): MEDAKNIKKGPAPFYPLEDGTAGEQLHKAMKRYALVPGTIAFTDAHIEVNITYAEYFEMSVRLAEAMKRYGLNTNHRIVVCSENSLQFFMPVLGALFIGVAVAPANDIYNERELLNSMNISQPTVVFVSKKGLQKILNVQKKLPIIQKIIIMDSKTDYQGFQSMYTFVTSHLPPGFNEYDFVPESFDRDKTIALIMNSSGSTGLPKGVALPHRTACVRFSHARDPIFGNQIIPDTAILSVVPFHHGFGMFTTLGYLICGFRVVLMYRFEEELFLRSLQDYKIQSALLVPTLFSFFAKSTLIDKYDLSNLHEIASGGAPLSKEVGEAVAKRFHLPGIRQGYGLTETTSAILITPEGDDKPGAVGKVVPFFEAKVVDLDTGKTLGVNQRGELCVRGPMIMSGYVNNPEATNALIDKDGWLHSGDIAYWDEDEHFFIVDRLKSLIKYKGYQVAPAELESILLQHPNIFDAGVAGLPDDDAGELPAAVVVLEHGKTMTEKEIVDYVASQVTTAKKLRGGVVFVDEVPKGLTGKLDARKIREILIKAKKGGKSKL
A549 tox-2 = Nrf2 qHTS screen for inhibitors: A549 ARE-Fluc Cytotoxicity Counterscreen for Hit Validation; A549 ARE-Fluc cells, cytotoxicity counterscreen; hit rate 2% among 1,400; Potency, µM (doses to about 46.1 µM), inactives show at the top dose activity change, negative = cytotoxicity, actives largely listed as inhibitors; shares compounds with Nrf2 block; AID 720523, 2013;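 note: potency is the fitted concentration of half-maximal effect; cells exposed to compounds for 18 to 24 hours; % is set by controls: 0 for no effect and ±100 for the full control effect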
ARE-Fluc inh = Nrf2 qHTS screen for inhibitors: Nrf2 A549 ARE-Fluc Confirmation Assay for Hit Validation; shares compounds with Nrf2 block; A549 ARE-firefly luciferase reporter, luminescence; Potency, µM (titrated, usually from 46.1 µM), for inactives: at the top dose activity change, negative = inhibition, actives largely listed as inhibitors; hit rate 74% among 1,400; AID 720524, 2013; note: potency is the fitted concentration of half-maximal effect; % is set by controls: 0 for no effect and ±100 for the full control effect; nearly all actives have a fitted effect of over 65% in size
* hit, by the source's call; u = inconclusive; x = no result shown. Calls come from the whole dose curve; as a rule, active = well fitted curve in the direction sought with a large enough effect; inconclusive = small, poorly fitted or top-dose-only effect, or another doubt; inactive = no such curve, though single readings can be large; an effect the other way counts as inactive or inconclusive.

SMILES | Nrf2 block | Mito fusion yeast | Nrf2 activator | miR-21 reporter | Glioma ERSR ind | A549 tox-1 | FLuc enzyme inh | A549 tox-2 | ARE-Fluc inh
COc1cc2c(cc1OC)C1C(=O)c3ccc4c(c3OC1CO2)CC(C(C)C)O4 (stereo not given) | 0.092µM* | x | 4% | x | -4% | -7% | -1% | -16% | 0.058µM*
O=C(Nc1cccc(Cl)c1)c1cnc2sc(N3CCCC3)nn2c1=O | 5.2µM* | x | 0% | 6% | x | -1% | -3% | -11% | 4.6µM*
COC(=O)C12OCC34C(CC5C(C)=C(O)C(=O)CC5(C)C3C(O)C1O)OC(=O)C(OC(=O)/C=C(\C)C(C)C)C24 (stereo not given) | 0.058µM* | x | -2% | x | -5% | 0.29µM* | 0% | -12% | 1.2µM*
CC(=O)N1CCCc2cc(S(=O)(=O)N3CCCC(C(=O)Nc4cccc(F)c4)C3)ccc21 (stereo not given) | 9.2µM* | -3% | 1% | 20% | -5% | -9% | 3% | -2% | x
O=c1[nH]c(=O)n(-c2ccc(Br)cc2)c(O)c1C=NCCN1CCCCC1 | 5% | 2% | 0% | 2% | -7% | 1% | x | x | x
Cc1ccc(S(=O)(=O)N(c2cc(Cl)c(O)c(Cl)c2)P(=O)(OC(C)C)OC(C)C)cc1 | -4% | 3% | 0% | -4% | -4% | 2% | x | x | x
Cc1ccc(NC(=O)C2CCCN2S(=O)(=O)c2ccc3c(c2)CCCC(=O)N3)cc1Cl (stereo not given) | u | x | 5% | 16% | -1% | 0% | x | x | x
COc1cc2c(cc1OC)[C@H]1C(=O)c3ccc4c(c3O[C@H]1CO2)C[C@@H](C(C)(C)O)O4 | u | x | 4% | x | -4% | 6% | x | x | x
COc1ccc(CCNC(=O)c2cnc3sc(N4CCCCCC4)nn3c2=O)cc1 | u | x | 1% | -7% | 0% | -8% | x | x | x
O=C1C=CC(=O)C2C1C1(Cl)C(Cl)=C(Cl)C2(Cl)C1(Cl)Cl (stereo not given) | -5% | x | 3% | x | -4% | 3% | x | x | x
CN(C)CCc1c[nH]c2ccc(O)cc12 | x | x | x | x | -4% | x | x | x | x
COc1cc2c(cc1OC)[C@@H]1C(=O)c3ccc4c(c3O[C@@H]1CO2)C[C@H](C(C)C)O4 | 0.29µM* | 11% | 0% | u | -4% | -13% | 0% | -15% | 0.23µM*
COC(=O)/C=C\C(=O)N[C@@H]1CC[C@@]2(O)[C@H]3Cc4ccc(O)c5c4[C@@]2(CCN3CC2CC2)[C@@H]1O5 | x | x | x | x | -6% | x | x | x | x
COc1cc2c(cc1OC)[C@@H]1C(=O)c3ccc4oc(C(C)C)cc4c3OC1CO2 (stereo not given in full) | x | x | x | x | -5% | x | x | x | x
CC(=O)OC1CC[C@@]2(C)C3CC[C@]4(C)C(=O)CCC4C3CC[C@H]2C1 (stereo not given in full) | x | x | x | x | -6% | x | x | x | x
